In PMC12431657, “Discovery and mechanistic insights of dibenzoylmethane as a broad spectrum inhibitor of coronavirus” (PLOS Pathogens, 2025):
Where a name gives a salt, the structure may show the parent alone. Read-outs that look alike come from different tables or passages of the source. The campaign covered roughly 3,300 compounds. About 60 (2%) showed an effect of 50% or more. This is one part of a sample in which strong results are shown more often than they occur.

Test system: HCoV-OC43
Parameters: species or system RD; HTS, protection from HCoV-OC43 induced cell death, luminescent cell viability (CellCounting-Lite 2.0), inhibition rate
Details: 24 h post infection, 1 h compound pre-incubation, 10 µM, inhibitor

SMILES	OC43 Inhibition rate	OC43 Inhibition rate (OC43 Inhibition rate, 24 h)
CC1(C)CC[C@]2(C(=O)O)CC[C@]3(C)C(=CC[C@@H]4[C@@]5(C)CC[C@H](O[C@@H]6O[C@H](C(=O)O)[C@@H](O)[C@H](O[C@@H]7OC[C@@H](O)[C@H](O)[C@H]7O[C@@H]7O[C@H](CO)[C@@H](O)[C@H](O)[C@H]7O)[C@H]6O)C(C)(C)[C@@H]5CC[C@]43C)[C@@H]2C1 [Oleanolic acid-3-O-glucosyl(1-2)xylyl(1-3)glucosiduronic acid]	-0.1%	–
CC(=O)c1ccc2ccccc2c1 [2-Acetonaphthone]	-1.5%	–
c1cncnc1 [Pyrimidine]	-0.5%	–
Nc1nc(O)c2[nH]nnc2n1 [8-Azaguanine]	54.4%	–
C/C=C/C=C/C(=O)O [Potassium sorbate]	–	1.3%
C=C1CCC2(C(C)C)CC12 (stereo not shown) [Sabinene]	-0.5%	–
C[C@@H](O)CC(=O)O [(R)-3-Hydroxybutanoic acid]	–	-0.8%
CC(=O)[C@H]1CC[C@H]2[C@@H]3CC=C4C[C@@H](O)CC[C@]4(C)[C@H]3CC[C@]12C [Pregnenolone]	1.3%	–
C[C@H]1[C@H]2CC[C@H]3[C@@H]4CC=C5C[C@@H](N(C)C)CC[C@]5(C)[C@H]4CC[C@]23CN1C [Conessine]	52.4%	–
C[C@]12CC[C@H]3[C@@H](CC=C4C[C@@H](O)CC[C@@]43C)[C@@H]1CC[C@@H]2C(=O)CO [21-Hydroxypregnenolone]	-0.2%	–
CC1(C)CC[C@]2(C(=O)O)CC[C@]3(C)C(=CC[C@@H]4[C@@]5(C)CC[C@@H](O)C(C)(C)[C@@H]5CC[C@]43C)[C@@H]2C1 [3-Epioleanolic acid]	-0.6%	–
OC1OC[C@@H](O)[C@H](O)[C@@H]1O (stereo partly drawn) [D-Lyxose]	-0.4%	–
C=C1C(=O)[C@@]23[C@H](O)C[C@@H]4C(C)(C)CC[C@H](O)[C@@]4(CO)[C@@H]2CC[C@@H]1[C@H]3O [Kamebakaurin]	-2.9%	–
C=C1C(=O)[C@@]23[C@@H]4OC5O[C@@]2(O)[C@@H](O)[C@@H]2C(C)(C)CC[C@@H](O)[C@]52[C@@H]3CC[C@@H]14 [ponicidin]	75.9%	–
C=C1C(=O)[C@]23[C@H](O)[C@H]1CC[C@H]2[C@@]12CO[C@]3(O)[C@@H](O)[C@@H]1C(C)(C)CC[C@@H]2O [Oridonin]	17.2%	–
CC(C)(CC(=O)O)CC(=O)O [3,3-Dimethylglutaric acid]	-0.3%	–
C/C=C(\C)C(=O)OC1c2c(ccc3ccc(=O)oc23)OC(C)(C)C1OC(=O)/C(C)=C/C (stereo not shown) [Praeruptorin B]	7.3%	–
C/C=C(/C)C(=O)OC(C)(C)[C@@H]1Cc2c(ccc3ccc(=O)oc23)O1 [Columbianadin, columbianadin]	107.6%	–
C/C=C(/C)C(=O)O[C@@H]1c2c(ccc3ccc(=O)oc23)OC(C)(C)[C@@H]1OC(=O)/C(C)=C\C [(-)-Anomalin]	32.9%	–
Nc1ccccc1C(=O)C[C@@H](N)C(=O)O [D-Kynurenine]	-6.1%	–
CCCCCCCC/C=C\CCCCCCCC(=O)NCc1ccccc1 [N-Benzyloleamide]	56.9%	–
CCCCCCCCCCCCCCCCCC(=O)NCc1ccccc1 [N-Benzyloctadecanamide]	-0.1%	–
CCCCC/C=C\C/C=C\CCCCCCCC(=O)NCc1ccccc1 [N-Benzyllinoleamide]	40%	–
COc1cc([C@@H]2[C@H]3CO[C@@]4(O)C(=O)[C@@H]2C=C([C@H]2Oc5cc(O)cc(O)c5C(=O)[C@@H]2O)[C@@H]34)ccc1O [Silydianin]	-0.1%	–

SMILES	OC43 Inhibition rate	OC43 Inhibition rate (OC43 Inhibition rate, 24 h)
O=C(/C=C/c1ccccc1)OCc1ccccc1 [Benzyl cinnamate]	2%	–
O=C(CCCCCCCCc1ccc(O)cc1)c1c(O)cccc1O [Malabaricone B]	54%	–
O=C(CCc1ccc(O)cc1)c1c(O)cc(O)cc1O [Phloretin]	-0.3%	–
O=C(CCCCCCCCc1ccc(O)c(O)c1)c1c(O)cccc1O [Malabaricone C]	12.2%	–
CCCCCCCCCCCCCCCCCCCCC [Heneicosane]	-0.3%	–
CO[C@H]1[C@@H](O)[C@H](O[C@@H]2[C@@H](C)O[C@@H](O[C@H]3CC[C@@]4(C)[C@@H](CC[C@@]56O[C@@]57CC[C@@H](C(C)=O)[C@@]7(C)[C@H](OC(C)=O)[C@@H](OC(=O)c5ccccc5)[C@H]46)C3)C[C@H]2OC)O[C@H](C)[C@H]1O [Tenacissoside I]	-4%	–
Cc1ccc(O)c(O)c1 [4-Methylcatechol]	-0.9%	–
COc1cc(O)c(C(=O)/C=C/c2ccccc2)c(OC)c1 [Flavokawain B]	58.3%	–
COc1cc(O)c(C(=O)/C=C/c2ccc(O)cc2)c(OC)c1 [Flavokawain C]	4.2%	–
COc1cc(O)c(C(=O)/C=C/c2ccccc2)c(O)c1 [Pinostrobin chalcone]	0%	–
O=C(N[C@@H](c1ccccc1)[C@@H](O)C(=O)O)c1ccccc1 [N-Benzoyl-(2R,3S)-3-phenylisoserine]	0.3%	–
C/C=C(/C)C(=O)O [Angelic acid]	-0.3%	–
CC(=O)OC/C1=C\[C@H]2[C@@H](OC(=O)/C=C/c3ccccc3)[C@@H](C)C[C@]2(OC(C)=O)C(=O)/C(C)=C/[C@@H]2[C@H](CC1)C2(C)C [Euphorbia factor L7a]	75.3%	–
CC(=O)OC/C1=C/C[C@H]2[C@@H](/C=C(\C)C(=O)[C@@]3(OC(C)=O)C[C@H](C)[C@H](OC(=O)c4ccccc4)[C@@H]3[C@H]1OC(C)=O)C2(C)C [Euphorbia factor L7b]	8.6%	–
CCOC(=O)/C=C/c1ccccc1 [Ethyl cinnamate]	-1.2%	–
COc1cccc(-c2oc3ccccc3c(=O)c2O)c1 [3'-Methoxyflavonol]	-2%	–
c1cc2c(c3c1CC1c4cc5c(cc4CCN1C3)OCO5)OCO2 (racemic) [(±)-Stylopine]	-0.3%	–
O[C@H]1[C@H]2c3cc4c(cc3CN3CC[C@H](C[C@@H]1O)[C@H]23)OCO4 [Dihydrolycorine]	0%	–
O[C@H]1[C@H]2c3cc4c(cc3CN3CCC(=C[C@@H]1O)[C@H]23)OCO4 [Lycorine]	60.9%	–
OCc1cccc2ccccc12 [1-Naphthalenemethanol]	2.9%	–
CC(C)=CCC[C@](C)(O[C@@H]1O[C@H](CO)[C@@H](O)[C@H](O)[C@H]1O)[C@H]1CC[C@]2(C)[C@@H]1[C@H](O)C[C@@H]1[C@@]3(C)CC[C@H](O)C(C)(C)[C@@H]3CC[C@]12C [Ginsenoside C-K]	38.7%	–
COc1cc(/C=C/C(=O)OC[C@H]2O[C@H](O[C@]3(CO)O[C@H](CO)[C@@H](O)[C@@H]3O)[C@H](O)[C@@H](O)[C@@H]2O)cc(OC)c1O [Sibiricose A1]	2.3%	–
COc1ccc2cc1Oc1ccc(cc1)C[C@H]1c3cc(c(OC)cc3CCN1C)Oc1c(O)c(OC)cc3c1[C@H](C2)N(C)CC3 [Fangchinoline]	41.6%	–
COc1cc2c3cc1Oc1c(OC)c(OC)cc4c1[C@@H](Cc1ccc(O)c(c1)Oc1ccc(cc1)C[C@@H]3N(C)CC2)N(C)CC4 [Berbamine]	0%	–

SMILES	OC43 Inhibition rate	OC43 Inhibition rate (OC43 Inhibition rate, 24 h)
COc1ccc2cc1Oc1ccc(cc1)C[C@H]1c3cc(c(OC)cc3CCN1C)Oc1c(OC)c(OC)cc3c1[C@H](C2)N(C)CC3 [tetrandrine]	79.7%	–
Oc1ccc(CC2NCCc3cc(O)c(O)cc32)cc1 (stereo not shown) [Higenamine (hydrochloride)]	0.1%	–
Oc1ccc2[nH]ccc2c1 [5-Hydroxyindole]	1.1%	–
COc1c2c(cc3oc(CO)cc(=O)c13)O[C@H](C(C)(C)O)C2 [Cimifugin]	0.3%	–
OC1COC(O)CO1 (stereo not shown) [1,4-Dioxane-2,5-diol]	1.3%	–
CC(C)c1cc2c(c(O)c1O)[C@@]13CCCC(C)(C)[C@@H]1C[C@@H]2OC3=O [Carnosol]	-0.4%	–
COc1c(C(C)C)cc2c(c1O)[C@@]1(C(=O)O)CCCC(C)(C)[C@@H]1CC2 [12-O-Methylcarnosic acid]	54.1%	–
CC(C)c1ccc2c(c1)CC[C@H]1[C@](C)(C(=O)O)CCC[C@]21C [Dehydroabietic acid]	-0.5%	–
COc1cc(C=CC(=O)O)cc(OC)c1O (stereo in doubt) [Sinapinic acid]	1.1%	–
NC1CCN(c2nc3c(cc2F)c(=O)c(C(=O)O)cn3-c2ccc(F)cc2F)C1 (stereo not shown) [Tosufloxacin (tosylate hydrate)]	58.8%	–
CCn1cc(C(=O)O)c(=O)c2ccc(C)nc21 [Nalidixic acid]	0.1%	–
O=C(O)C(O)c1ccc(O)c(O)c1 (stereo not shown) [3,4-Dihydroxymandelic acid]	-0.2%	–
CC(C)=CCC/C(C)=C/Cc1cc(-c2coc3cc(O)ccc3c2=O)ccc1O [Corylifol A]	-2.2%	–
CCCC(=O)C(=O)O [2-Oxovaleric acid]	-0.9%	–
COc1ccc(/C=C/C(=O)O)cc1 [4-Methoxycinnamic acid]	–	-0.5%
CSCC[C@H](NC(C)=O)C(=O)O [N-Acetyl-L-methionine]	0.8%	–
C[C@@H]1CC[C@@]2(OC1)O[C@H]1C[C@H]3[C@@H]4CC=C5C[C@@H](O)C[C@@H](O[C@@H]6O[C@H](C)[C@H](O)[C@H](O[C@@H]7OC[C@@H](O)[C@H](O)[C@H]7O)[C@H]6O[C@@H]6O[C@H](CO)[C@@H](O)[C@H](O)[C@H]6O)[C@]5(C)[C@H]4CC[C@]3(C)[C@H]1[C@@H]2C [Saponin C, from Liriope muscari]	66.4%	–
C[C@@H]1CC[C@@]2(OC1)O[C@H]1C[C@H]3[C@@H]4CC=C5C[C@@H](O)C[C@@H](O[C@@H]6O[C@H](C)[C@H](O)[C@H](O[C@@H]7OC[C@@H](O)[C@H](O)[C@H]7O)[C@H]6O[C@@H]6O[C@@H](C)[C@H](O)[C@@H](O)[C@H]6O)[C@]5(C)[C@H]4CC[C@]3(C)[C@H]1[C@@H]2C [Ophiopogonin D]	–	1.6%
C[C@@H]1CC[C@@]2(OC1)O[C@H]1C[C@H]3[C@@H]4CC=C5C[C@@H](O[C@@H]6O[C@H](CO)[C@@H](O)[C@H](O[C@@H]7O[C@H](CO)[C@@H](O)[C@H](O)[C@H]7O)[C@H]6O[C@@H]6O[C@@H](C)[C@H](O)[C@@H](O)[C@H]6O)CC[C@]5(C)[C@H]4CC[C@]3(C)[C@H]1[C@@H]2C [Gracillin]	7%	–
C[C@@H]1CC[C@@]2(OC1)O[C@H]1C[C@H]3[C@@H]4CC=C5C[C@@H](O)C[C@@H](O[C@@H]6O[C@H](C)[C@H](O)[C@H](O[C@@H]7OC[C@@H](O)[C@H](O)[C@H]7O)[C@H]6O[C@@H]6O[C@@H](C)[C@H](O)[C@@H](O)[C@H]6O)[C@]5(C)[C@H]4CC[C@]3(C)[C@H]1[C@@H]2C [Ophiopogonin D']	–	-0.3%
C[C@H]1CC[C@@]2(OC1)O[C@H]1C[C@H]3[C@@H]4CC=C5C[C@@H](O[C@@H]6O[C@H](CO)[C@@H](O)[C@H](O[C@@H]7OC[C@@H](O)[C@H](O)[C@H]7O)[C@H]6O[C@@H]6O[C@@H](C)[C@H](O)[C@@H](O)[C@H]6O)CC[C@]5(C)[C@H]4CC[C@]3(C)[C@H]1[C@@H]2C [Liriope muscari baily saponins C]	66.1%	–
C[C@@H]1CC[C@@]2(OC1)O[C@H]1C[C@H]3[C@@H]4CC=C5C[C@@H](O[C@@H]6O[C@H](CO)[C@@H](O)[C@H](O)[C@H]6O[C@@H]6O[C@@H](C)[C@H](O)[C@@H](O)[C@H]6O)CC[C@]5(C)[C@H]4CC[C@]3(C)[C@H]1[C@@H]2C [Prosapogenin A]	-12%	–
